Records with an inconclusive call do not appear. The source made the active and inactive calls. The calls were made as follows: active = hit-call score of the fitted dose curve at least 0.9, where 1 is the maximum; inconclusive = response in the unintended direction; inactive = score below 0.9.

Read-out in this test: alkyl and aryl transferase (GSTA2), GSTA2 (gene 2939)
Kind of test: CLD_GSTA2_6hr: CellzDirect (CLD) Gene Expression Assay for alkyl and aryl transferase (GSTA2) at 6 hours (AID 2283666). The procedure:
CLD_6hr is a cell-based, multiplexed-readout assay that uses hepatocyte, a human liver primary cell, with measurements taken at 6 hours after chemical dosing in a 96-well plate.CLD_GSTA2_6hr is one of 16 assay component(s) measured or calculated from the CLD_6hr assay. It is designed to make measurements of mRNA induction, a form of inducible reporter, as detected with chemiluminescence signals by Quantitative Nuclease Protection Assay (qNPA) technology.Data from the assay component CLD_GSTA2_6hr was analyzed at the endpoint, CLD_GSTA2_6hr, in the positive analysis fitting direction relative to DMSO as the negative control and baseline of activity. Using a type of inducible reporter, gain-of-signal activity can be used to understand changes in the reporter gene as they relate to the gene GSTA2. Furthermore, this assay endpoint can be referred to as a primary readout. To generalize the intended target to other relatable targets, this assay endpoint is annotated to the transferase intended target family, where subfamily is alkyl and aryl transferase.
Human hepatocyte cultures were treated daily for two consecutive days with fresh dosing solutions containing appropriate concentrations of the 320 ToxCast chemicals (chemical identities were blinded to CellzDirect and other ToxCast collaborators), vehicle control (0.2% DMSO), and positive control inducers as summarized in Table 1. Due to the large number of treatment groups and chemicals examined, the ToxCast chemicals were divided into two groups (spanning two independent cultures of hepatocytes from separate donor preparations (Hu778: ToxCast plates 1 and 2; Hu776: ToxCast plates 3 and 4). Each preparation of human hepatocyte cultures was treated with respective vehicle control, medium only control, set of six positive controls/reference chemicals for the five hepatic receptor pathways, and a subset of eight of the ToxCast chemicals (indoxacarb, pyrithiobac-sodium, norflurazon, cyhalofop-butyl, methomyl, thiram, acetochlor, and propiconazole). These replicate data, coupled with internal replicates designed within the blinded ToxCast chemical library, provided additional data to evaluate interindividual differences between hepatocyte preparations and their potential impact on chemical profiles.Cell morphology and integrity were evaluated using phase-contrast microscopy as an indicator of hepatocyte cell health (Tyson & Green, 1987). Cultures for each treatment group (i.e., media, vehicle [0.2% DMSO], positive control inducers [multiple concentrations], and the ToxCast chemicals [multiple concentrations]) were observed and cell morphology was assessed relative to vehicle control cultures at each harvest time point (0, 6, 24, or 48 h). […] Images were evaluated at the conclusion of the study to assess changes in cell integrity and account for the effects of chemical exposure on uncharacteristic changes in concentration-dependent gene expression profiles. The results from these determinations of apparent cytotoxicity were annotated (yes/no) alongside the corresponding qNPA data for reference.At the conclusion of each treatment period, hepatocyte cultures (96-well) were washed with 1 volume of HBSS, lysed by addition of 25 ul ArrayPlate lysis buffer (HTG, Tucson, AZ), and 70 ul/well of Denaturation Oil, denatured by incubation at 95C for 10 min, and frozen at approximately -70C until analysis by nuclease protection assay (qNPA) (Roberts et al., 2007). For qNPA analysis, cell lysates were thawed at 50C for approximately 30 min, qNPA probes were added, and samples were incubated at 95C for 10 min to begin the detection process by denaturing the target RNA, dissociating the duplexes and secondary structure hybridization. At the conclusion of the hybridization period, S1 nuclease reagent was added to each sample to digest all nonprotected nucleotides at 50C for 60-90 min. […]
On to `CC(C)Oc1cccc(NC(=O)c2ccccc2C(F)(F)F)c1`, for which the call was inactive. In the case of `COCc1cnc(C2=NC(C)(C(C)C)C(=O)N2)c(C(=O)O)c1` (stereo not given) it was “inactive”; in that of `CC1(C)CON(Cc2ccccc2Cl)C1=O`, “inactive”. Regarding `COC(=O)N(C(=O)N1CO[C@@]2(C(=O)OC)Cc3cc(Cl)ccc3C2=N1)c1ccc(OC(F)(F)F)cc1`, the call was inactive.

On to `Nc1c(Cl)c(Cl)nc(C(=O)O)c1Cl`, for which the outcome was inactive. Turning to `CCOc1cc(C(C)(C)C)ccc1C1COC(c2c(F)cccc2F)=N1` (stereo not given), the result was inactive. Consider `N#CN=C1SCCN1Cc1ccc(Cl)nc1`, for which the result was inactive. The same measure for `CC(C)N1C(=O)c2ccccc2NS1(=O)=O`: “inactive”; for `CN=C=S`: “inactive”; for `C=CCOC(=O)C(C)(C)OC(=O)c1cc(-n2c(=O)cc(C(F)(F)F)n(C)c2=O)ccc1Cl`: “inactive”.

As for `Cc1nc(N(C)C)nc(OC(=O)N(C)C)c1C`, the compound was classed as inactive. `O=P(O)(O)CCCl`: the call was inactive. The same measure for `COc1cc(Cl)c(OC)cc1Cl`: “inactive”; for `CCOc1nc(C(Cl)(Cl)Cl)ns1`: “inactive”; for `Cc1cnc(C2=NC(C)(C(C)C)C(=O)N2)c(C(=O)O)c1` (stereo not given): “inactive”. As for `O=c1n(Cl)c(=O)n(Cl)c(=O)n1Cl`, the outcome was inactive. Turning to `COP(=O)(OC)O/C(C)=C/C(=O)N(C)C`, the compound was classed as inactive. The same measure for `CC1(C)CCC(=Cc2ccc(Cl)cc2)C1(O)Cn1cncn1` (stereo not given): “inactive”; for `COC(=O)NS(=O)(=O)c1ccc(N)cc1`: “inactive”; for `O=C1C2CC=CCC2C(=O)N1SC(Cl)(Cl)Cl` (stereo not given): “inactive”. Take `CCOP(=O)(OCC)Oc1nc(Cl)c(Cl)cc1Cl`: the compound was called inactive. In the case of `CC(C)C1(C)N=C(c2ncccc2C(=O)O)NC1=O` (stereo not given) it was “inactive”; in that of `CO/N=C(/C1=NOCCO1)c1ccccc1Oc1ncnc(Oc2ccccc2Cl)c1F`, “inactive”.

For `Cc1ccc(N=CN(C)C=Nc2ccc(C)cc2C)c(C)c1`, the call was inactive.

`COC(=O)c1c(C(F)F)nc(C(F)(F)F)c(C2=NCCS2)c1CC(C)C`: the compound was called inactive. In the case of `CNC(=O)N(C)c1nnc(C(C)(C)C)s1` it was “inactive”; in that of `CC(C)N1C(=O)N(c2ccccc2)CSC1=NC(C)(C)C`, “inactive”; in that of `CCNP(=S)(OC)O/C(C)=C/C(=O)OC(C)C` (stereo not given), “inactive”. Turning to `COP(=S)(OC)SCn1nnc2ccccc2c1=O`, the compound was classed as inactive. As to `CC1(C)C(C=C(Cl)Cl)C1C(=O)OC(C#N)c1cccc(Oc2ccccc2)c1` (stereo not given), the result was inactive. The same measure for `CCNC(=O)NC(=O)C(C#N)=NOC`: “inactive”; for `N#Cc1c(Cl)cccc1Cl`: “inactive”. The same measure for `COP(=S)(OC)Oc1ccc([N+](=O)[O-])c(C)c1`: “inactive”. As for `CCCN(CC)CC1COC2(CCC(C(C)(C)C)CC2)O1` (stereo not given), the outcome was inactive. In the case of `COCC(=O)N(c1c(C)cccc1C)C(C)C(=O)OC` (stereo not given) it was “inactive”. The same measure for `COCC(C)N(C(=O)CCl)c1c(C)csc1C` (stereo not given): “inactive”.

`CSC(=O)c1c(C(F)F)nc(C(F)(F)F)c(C(=O)SC)c1CC(C)C`: the compound was called inactive. In the case of `CC(C)(C)C(=O)C(Oc1ccc(Cl)cc1)n1cncn1` (stereo not given) it was “inactive”; in that of `Clc1cccc(C(Cl)(Cl)Cl)n1`, “inactive”; in that of `CS(=O)(=O)c1ccc(C(=O)C2C(=O)CCCC2=O)c([N+](=O)[O-])c1`, “inactive”.

These data come from PubChem BioAssay (EPA / NIEHS).
